40 compounds from PubChem BioAssay (Tox21) can be followed below.

Results filed as inconclusive are left out. Entries that show only a call come without a potency. Activity calls are given as the source filed them. Calls come from the whole dose curve.
Potency is the fitted concentration of half-maximal effect.

Retinoic acid receptor RXR-alpha (Homo sapiens), sequence (P19793 whole entry, looked up): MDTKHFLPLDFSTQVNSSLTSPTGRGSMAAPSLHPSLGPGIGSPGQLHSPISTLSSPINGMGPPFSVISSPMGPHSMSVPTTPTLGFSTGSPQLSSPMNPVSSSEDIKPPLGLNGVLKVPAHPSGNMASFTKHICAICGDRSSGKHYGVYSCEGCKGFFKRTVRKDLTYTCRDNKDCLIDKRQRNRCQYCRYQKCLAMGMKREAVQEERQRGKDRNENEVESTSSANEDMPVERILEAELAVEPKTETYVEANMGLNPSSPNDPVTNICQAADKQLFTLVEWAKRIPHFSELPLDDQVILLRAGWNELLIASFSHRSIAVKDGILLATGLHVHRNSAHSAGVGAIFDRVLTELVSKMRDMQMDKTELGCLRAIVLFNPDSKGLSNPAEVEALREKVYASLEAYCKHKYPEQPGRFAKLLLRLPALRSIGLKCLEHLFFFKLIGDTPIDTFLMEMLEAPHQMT

This experiment addresses Retinoic acid receptor RXR-alpha (Homo sapiens) (UniProt P19793). Put plainly: qHTS assay to identify small molecule agonists of the RXR signaling pathway (AID 1159527). Note: nearly all actives have a fitted effect of over 35% in size. Conditions: HEK293T RXRa-UAS-bla, beta-lactamase ratio, 16 h; series mostly up to 76.8 µM. From the text:
U.S. Tox21 Program National Center for Advancing Translational Sciences [NCATS] NIH Chemical Genomics Center [NCGC] U.S. Environmental Protection Agency [EPA] National Institutes of Environmental Health Sciences [NIEHS] National Toxicology Program [NTP] U.S. Food and Drug Administration [FDA] Tox21 Assay Overview: The Retinoid X receptor (RXR), a nuclear hormone receptor expressed in liver, spleen, placenta, epidermis, central nervous system. These receptors are able to form homo and heterodimers with other nuclear receptors and due to this heterodimerizing ability, RXR functions as master regulators producing diverse physiological effects. Three subtypes of RXR exist; alpha, beta and gamma. Retinoid X receptor alpha (RXR-alpha) has potential roles in metabolic signaling pathways, skin alopecia, dermal cysts, cardiac development, insulin sensitization etc. Therefore screening environmental chemicals on RXR-alpha signaling can be used for the studies focused on such therapeutic applications. For quantification of RXR-alpha ligands signaling, GeneBLAzer RXR alpha-UAS-bla HEK 293T (Life Technologies, Carlsbad, CA) cells containing a beta-lactamase reporter-gene under control of Retinoid X receptor-alpha response element were used to screen Tox21 10K library.
Tox21 Assay Protocol Summary: RXR-alpha HEK 293T cells were dispensed at 2,000 cells/6 uL of assay medium containing 2% charcoal-stripped FBS using a Multidrop Combi (ThermoFisher Scientific, Waltham, MA) dispenser. The assay was performed in black wall/clear-bottom 1536-well plates (Greiner Bio-One North America Inc. Monroe, NC). 9-cis retinoic acid was used as a positive control in the agonist mode screen. After the assay plates were incubated at 37 C and 5% CO2 for 5 hr, 23 nL of compounds dissolved in DMSO, positive controls or DMSO only were transferred to the assay plate by a Pintool station (Kalypsys, San Diego, CA). The assay plates were incubated at 37 C and 5% CO2 for 16 hr. One uL of LiveBLAzer B/G FRET substrate (Life Technologies) was added using a Flying Reagent Dispenser (Aurora Discovery, San Diego, CA) and the plates were incubated at room temperature for 2 hr. Fluorescence intensity (405 nm excitation, 460/530 nm emission) was measured using an Envision plate reader (PerkinElmer, Shelton, CT).
(In general: In qHTS, concentration-response curves come from the screen itself.)
`CC(=O)OCC1=C(C(=O)O)N2C(=O)[C@@H](NC(=O)CSc3ccncc3)[C@H]2SC1`: the Potency result is “inactive”. The entry for `CCO[Si](C)(CCCOCC1CO1)OCC` (stereo not given) is “inactive”. The figure for `CCCCCCCCCCCC(=O)OCC(O)CO` (stereo not given) is 54.9 µM (active); for `SCCc1cnccn1` it is “inactive”. The entry for `CCCCCCC(O)CCCCCCCCCCC(=O)OC` (stereo not given) is “inactive”; for `CC(C)c1ccc(C#N)cc1` it is “inactive”; for `Cc1cn([C@H]2C[C@H](F)[C@@H](CO)O2)c(=O)[nH]c1=O` it is “inactive”. On to `O=P(O)(O)Oc1ccccc1`, for which the Potency result was “inactive”. The value for `Cc1cccc(C)c1NC(=O)c1cc(S(N)(=O)=O)c(Cl)cc1O` was “inactive”; that for `COc1ccc(CCN(C)CCCN2CCc3cc(OC)c(OC)cc3CC2=O)cc1OC` was “inactive”; that for `COC(CC(C)CCCC(C)(C)O)OC` (stereo not given) was “inactive”.

As for `CC(=O)OCCC(C)CC(C)(C)C` (stereo not given), the Potency was 11 µM (active). The entry for `CC(C)CC(O)CC(C)C` is “inactive”; for `COC(OC)OC` it is “inactive”. `C[C@@H]1[C@H](O)[C@@H](C)/C=C/C=C\C=C\C=C\C=C\C=C\C=C\[C@H](O[C@@H]2O[C@H](C)[C@@H](O)[C@H](N)[C@@H]2O)C[C@@H]2O[C@](O)(C[C@@H](O)C[C@@H](O)[C@H](O)CC[C@@H](O)C[C@@H](O)CC(=O)O[C@H]1C)C[C@H](O)[C@H]2C(=O)O` (stereo in doubt): the Potency result is “inactive”. The entry for `CC1C(C)(C)C2=C(C(=O)CCC2)C1(C)C` (stereo not given) is “inactive”; for `COc1ccc(C(=O)NCc2ccc(OCCN(C)C)cc2)cc1OC` it is “inactive”. The value for `O=C(CCS)OCC(COC(=O)CCS)(COC(=O)CCS)COC(=O)CCS` was “inactive”; that for `Nc1c(Cl)cc(Cl)cc1[N+](=O)[O-]` was “inactive”. Turning to `CCc1ccc(C)cc1`, the Potency entry was “inactive”. For the compound `O=C(C(=O)c1ccco1)c1ccco1`, the Potency result was “inactive”. For the compound `CCOc1ncc(F)c(=O)[nH]1`, the Potency entry is “inactive”.

In the case of `Cc1ccccc1S(N)(=O)=O`, the Potency entry is “inactive”. The value for `Cc1ccc2c(c1)CCCN2` was “inactive”. In the case of `Nc1nc(-c2ccc([N+](=O)[O-])cc2)cs1`, the Potency result was “inactive”.

For the compound `CCCCCCCCCCCCCOS(=O)(=O)O`, the Potency entry is “inactive”. For the compound `O=C1c2ccccc2C(=O)c2c(O)ccc(O)c21`, the Potency entry is “inactive”. The entry for `CC(=O)OC(C)C[N+](C)(C)C` (stereo not given) is “inactive”; for `O=C(O)c1ccc(O)cc1O` it is “inactive”. Take `C1=CCC2CC=CC2C1` (stereo not given): the Potency entry was “inactive”. The value for `CC[C@H]1OC(=O)[C@H](C)[C@@H](O[C@H]2C[C@@](C)(OC)[C@@H](O)[C@H](C)O2)[C@H](C)[C@@H](O[C@@H]2O[C@H](C)C[C@H](N(C)C)[C@H]2O)[C@](C)(O)C[C@@H](C)/C(=N\OCOCCOC)[C@H](C)[C@@H](O)[C@]1(C)O` was “inactive”; that for `CC(CCc1ccc(O)cc1)NCCc1ccc(O)c(O)c1` (stereo not given) was “inactive”. The value for `CCCCCCC(CO)CCCC` (stereo not given) was “inactive”; that for `O=CNNC=O` was “inactive”. The value for `CNC1CCCN(c2c(F)cc3c(=O)c(C(=O)O)cn(C4CC4)c3c2OC)C1` (stereo not given) was “inactive”; that for `CCC(C)(C)C(=O)O` was “inactive”. For the compound `CC(C)(C)C(O)/C=C/c1ccc2c(c1)OCO2` (stereo not given), the Potency result is “inactive”. The value for `CCCCCCCCCCCCCCCC(=O)OCC` was “inactive”; that for `CC1CCCC(=O)C1=O` (stereo not given) was “inactive”; that for `CCCCCCOC(=O)CCCCC` was “inactive”.
